Test results as given in PubChem BioAssay (EPA / NIEHS).
The source made the active and inactive calls. Rule for the calls: active = hit-call score of the fitted dose curve at least 0.9, where 1 is the maximum; inactive = score below 0.9.

What was measured:
Settings in all cases: mRNA level, 48 h; actives raise or lower the signal
[1] = read-out: Cytochrome P450 7A1 (Homo sapiens) (UniProt P22680); experiment: LTEA_HepaRG_CYP7A1: Life Technologies and Expression Analysis (LTEA) Assay for Cytochrome P450 7A1 (CYP7A1) using HepaRG (AID 2283496)
Summary of the method: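 HepaRG cells plated 48 h, then switched to serum-free induction medium and exposed in duplicate for 48 h to 8-point half-log series from 100 uM in 0.5% DMSO. CYP7A1 mRNA by qRT-PCR (TaqMan), normalized to ACTB/GAPDH/POLR2A; bidirectional fit versus DMSO.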

[2] = read-out: Glutamate-cysteine ligase catalytic (GCLC), GCLC (gene 2729); experiment: LTEA_HepaRG_GCLC: Life Technologies and Expression Analysis (LTEA) Assay for Glutamate-cysteine ligase catalytic (GCLC) using HepaRG (AID 2283498)
Summary of the method: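 Differentiated human HepaRG cells, plated 48 h then switched to serum-free induction medium, were exposed in duplicate for 48 h to 8 half-log concentrations topping at 100 uM in 0.5% DMSO. GCLC mRNA was quantified by qRT-PCR against ACTB, GAPDH and POLR2A.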

[3] = read-out: growth arrest and DNA damage 45 (GADD45G), GADD45G (gene 10912); experiment: LTEA_HepaRG_GADD45G: Life Technologies and Expression Analysis (LTEA) Assay for growth arrest and DNA damage 45 (GADD45G) using HepaRG (AID 2283499)
Summary of the method: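 HepaRG, 48 h exposure, top 100 uM, half-log 8-point series, 0.5% DMSO vehicle, duplicates. Readout: GADD45G transcript by qRT-PCR (Fluidigm array), housekeeping-normalised (ACTB/GAPDH/POLR2A). Bidirectional curve fit vs DMSO baseline.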

[4] = read-out: Glutamate-cysteine ligase regulatory (GCLM), GCLM (gene 2730); experiment: LTEA_HepaRG_GCLM: Life Technologies and Expression Analysis (LTEA) Assay for Glutamate-cysteine ligase regulatory (GCLM) using HepaRG (AID 2283500)
Summary of the method: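 Cells were plated, cultured 48 h, switched to serum-free induction medium, then dosed in duplicate for 48 h at eight half-log concentrations up to 100 uM. RNA was then profiled by qRT-PCR; gain or loss versus DMSO was fitted.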

[5] = read-out: Glutathione S-transferase M3 (GSTM3), GSTM3 (gene 2947); experiment: LTEA_HepaRG_GSTM3: Life Technologies and Expression Analysis (LTEA) Assay for Glutathione S-transferase M3 (GSTM3) using HepaRG (AID 2283501)
Summary of the method: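 qRT-PCR read-out of GSTM3 transcript, normalized to three housekeeping genes, from human HepaRG cells after 48 h chemical exposure. Eight-point half-log series, top 100 uM, 0.5% DMSO vehicle; gain or loss fitted relative to DMSO baseline.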

[6] = read-out: Hypoxia-inducible factor 1-alpha (Homo sapiens) (UniProt Q16665); experiment: LTEA_HepaRG_HIF1A: Life Technologies and Expression Analysis (LTEA) Assay for Hypoxia-inducible factor 1 (HIF1A) Trancription factor using HepaRG (AID 2283503)
Summary of the method: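 Differentiated HepaRG cells in serum-free induction medium exposed 48 h, in duplicate, to 8-point half-log series from 100 uM in 0.5% DMSO. HIF1A mRNA measured by TaqMan qRT-PCR, normalized to ACTB/GAPDH/POLR2A, fitted bidirectionally versus DMSO.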

HGF (gene 3082) = experiment: LTEA_HepaRG_HGF: Life Technologies and Expression Analysis (LTEA) Assay for Hepatocyte Growth Facto (HGF) using HepaRG (AID 2283505)
Summary of the method: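 HepaRG, 48 h dosing, 8-pt half-log series from 100 uM in 0.5% DMSO, duplicates. Readout: TaqMan qRT-PCR of HGF mRNA, housekeeping-normalized; bidirectional curve fit vs DMSO baseline.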

[7] = read-out: Insulin Like Growth Factor 1 (IGF1), IGF1 (gene 3479); experiment: LTEA_HepaRG_IGF1: Life Technologies and Expression Analysis (LTEA) Assay for Insulin Like Growth Factor 1 (IGF1) using HepaRG (AID 2283506)
Summary of the method: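 HepaRG, plated 48 h, then switched to serum-free induction media; test chemical 8-pt half-log from 100 uM (0.5% DMSO), duplicate, 48 h. Lysis in RLT, TaqMan qRT-PCR, norm. ACTB/GAPDH/POLR2A. Bidirectional fit vs DMSO.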

[8] = read-out: Intercellular Adhesion Molecule 1 (ICAM1), ICAM1 (gene 3383); experiment: LTEA_HepaRG_ICAM1: Life Technologies and Expression Analysis (LTEA) Assay for Intercellular Adhesion Molecule 1 (ICAM1) using HepaRG (AID 2283507)
Summary of the method: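 HepaRG, 48 h exposure, 8-pt half-log series from 100 uM, 0.5% DMSO vehicle, duplicates. Readout: TaqMan qRT-PCR mRNA, housekeeping-normalized (ACTB/GAPDH/POLR2A). Bidirectional curve fit vs DMSO baseline.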

[9] = read-out: Insulin-like growth factor-binding protein 1 (IGFBP1), IGFBP1 (gene 3484); experiment: LTEA_HepaRG_IGFBP1: Life Technologies and Expression Analysis (LTEA) Assay for Insulin-like growth factor-binding protein 1 (IGFBP1) using HepaRG (AID 2283508)
Summary of the method: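 qRT-PCR mRNA read-out (TaqMan, Fluidigm array), normalised to three housekeeping genes; HepaRG cells, 48 h exposure, 8-pt half-log series from 100 uM, 0.5% DMSO vehicle; bidirectional curve fit vs DMSO baseline.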

[10] = read-out: Interleukin 6 (IL6), IL6 (gene 3569); experiment: LTEA_HepaRG_IL6: Life Technologies and Expression Analysis (LTEA) Assay for Interleukin 6 (IL6) using HepaRG (AID 2283509)
Summary of the method: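 Differentiated human HepaRG cells, plated 48 h then switched to serum-free induction medium, were exposed in duplicate for 48 h to eight half-log concentrations up to 100 uM in 0.5% DMSO. IL6 mRNA measured by qRT-PCR, normalized to ACTB/GAPDH/POLR2A.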

[11] = read-out: Interleukin 6 Receptor (IL6R), IL6R (gene 3570); experiment: LTEA_HepaRG_IL6R: Life Technologies and Expression Analysis (LTEA) Assay for Interleukin 6 Receptor (IL6R) using HepaRG (AID 2283510)
Summary of the method: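 Readout is IL6R transcript level by TaqMan qRT-PCR, normalized to three housekeeping genes and fitted bidirectionally against 0.5% DMSO controls. Human HepaRG cells received chemicals for 48 h in serum-free induction medium, highest concentration 100 uM.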

[12] = read-out: Potassium channel subfamily K member 1 (KCNK1), KCNK1 (gene 3775); experiment: LTEA_HepaRG_KCNK1: Life Technologies and Expression Analysis (LTEA) Assay for Potassium channel subfamily K member 1 (KCNK1) using HepaRG (AID 2283511)
Summary of the method: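 Differentiated human HepaRG cells in serum-free induction medium were exposed in duplicate for 48 h to 8 half-log concentrations up to 100 uM in 0.5% DMSO. KCNK1 mRNA was measured by TaqMan qRT-PCR, normalized to ACTB, GAPDH and POLR2A, and fitted bidirectionally versus DMSO.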

[13] = read-out: JUN Transcription Factor, JUN (gene 3725); experiment: LTEA_HepaRG_JUN: Life Technologies and Expression Analysis (LTEA) Assay for JUN Transcription Factor using HepaRG (AID 2283513)
Summary of the method: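 Cells plated 48 h, medium switched to serum-free induction medium, then dosed 48 h (100 uM top, half-log dilutions, 0.5% DMSO). RNA isolated; JUN measured by qRT-PCR against three housekeeping genes; gain or loss fitted relative to DMSO.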

[14] = read-out: Lipoprotein lipase (LPL), LPL (gene 4023); experiment: LTEA_HepaRG_LPL: Life Technologies and Expression Analysis (LTEA) Assay for Lipoprotein lipase (LPL) using HepaRG (AID 2283515)
Summary of the method: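 Differentiated human HepaRG cells in serum-free induction medium were exposed in duplicate for 48 h to eight half-log concentrations (top 100 uM) in 0.5% DMSO. LPL mRNA was quantified by TaqMan qRT-PCR, normalized to ACTB, GAPDH and POLR2A.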

[15] = read-out: Keratin 19 (KRT19), KRT19 (gene 3880); experiment: LTEA_HepaRG_KRT19: Life Technologies and Expression Analysis (LTEA) Assay for Keratin 19 (KRT19) using HepaRG (AID 2283512)
Summary of the method: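 HepaRG, 48 h chemical exposure, 8-pt half-log CRC from 100 uM, 0.5% DMSO vehicle, duplicates. Readout: TaqMan qRT-PCR of KRT19 mRNA, housekeeping-normalized (ACTB/GAPDH/POLR2A). Bidirectional fit vs DMSO baseline.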

[16] = read-out: Lipase C (LIPC), LIPC (gene 3990); experiment: LTEA_HepaRG_LIPC: Life Technologies and Expression Analysis (LTEA) Assay for Lipase C (LIPC) using HepaRG (AID 2283514)
Summary of the method: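 Differentiated human HepaRG cells in serum-free induction medium were exposed in duplicate for 48 h to eight concentrations (top 100 uM, half-log steps, 0.5% DMSO). LIPC mRNA was quantified by TaqMan qRT-PCR, normalized to ACTB, GAPDH and POLR2A, with bidirectional fitting versus DMSO.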

[17] = read-out: Heat shock 70 kDa protein 1 (HSPA1A), gene 3303; experiment: LTEA_HepaRG_HSPA1A: Life Technologies and Expression Analysis (LTEA) Assay for Heat shock 70 kDa protein 1 (HSPA1A) using HepaRG (AID 2283502)
Summary of the method: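 Readout is HSPA1A transcript level by microfluidic qRT-PCR, normalized to three housekeeping genes and analysed for gain or loss of signal relative to 0.5% DMSO. Human HepaRG cultures received test chemicals for 48 h at up to 100 uM.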

[18] = read-out: 3-Hydroxy-3-Methylglutaryl-CoA Synthase 2 (HMGCS2), HMGCS2 (gene 3158); experiment: LTEA_HepaRG_HMGCS2: Life Technologies and Expression Analysis (LTEA) Assay for 3-Hydroxy-3-Methylglutaryl-CoA Synthase 2 (HMGCS2) using HepaRG (AID 2283504)
Summary of the method: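 qRT-PCR read-out of HMGCS2 transcript, normalised to three housekeeping genes, in HepaRG cells after 48 h chemical exposure. Eight-point curves from 100 uM, half-log dilutions, 0.5% DMSO vehicle; gain or loss fitted relative to DMSO baseline.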

Measured: AC50

Hypoxia-inducible factor 1-alpha (Homo sapiens), sequence (Q16665 whole entry, looked up): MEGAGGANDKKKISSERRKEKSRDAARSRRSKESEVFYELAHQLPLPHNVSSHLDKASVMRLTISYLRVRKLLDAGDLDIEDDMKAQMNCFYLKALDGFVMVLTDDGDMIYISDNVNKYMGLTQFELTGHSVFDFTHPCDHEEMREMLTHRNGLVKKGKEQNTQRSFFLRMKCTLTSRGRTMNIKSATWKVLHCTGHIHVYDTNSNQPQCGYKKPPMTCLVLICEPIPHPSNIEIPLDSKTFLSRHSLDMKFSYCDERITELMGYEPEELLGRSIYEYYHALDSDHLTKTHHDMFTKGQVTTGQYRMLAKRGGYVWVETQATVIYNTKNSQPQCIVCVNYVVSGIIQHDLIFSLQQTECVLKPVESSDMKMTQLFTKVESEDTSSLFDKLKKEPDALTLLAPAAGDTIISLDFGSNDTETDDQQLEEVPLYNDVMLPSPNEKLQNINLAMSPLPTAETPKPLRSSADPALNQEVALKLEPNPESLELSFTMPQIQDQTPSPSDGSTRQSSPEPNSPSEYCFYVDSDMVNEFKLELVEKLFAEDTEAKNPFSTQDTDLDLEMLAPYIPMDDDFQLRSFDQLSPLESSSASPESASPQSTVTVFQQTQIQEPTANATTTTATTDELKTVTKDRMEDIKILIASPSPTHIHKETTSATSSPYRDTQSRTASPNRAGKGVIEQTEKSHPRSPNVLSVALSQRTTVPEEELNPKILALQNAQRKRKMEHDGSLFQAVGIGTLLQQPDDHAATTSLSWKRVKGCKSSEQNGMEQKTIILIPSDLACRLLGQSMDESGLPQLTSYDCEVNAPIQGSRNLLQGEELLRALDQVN

CCC(C)(CC)c1cc(NC(=O)c2c(OC)cccc2OC)on1
active: [2] 63.8 µM | [3] 80.1 µM | [7] 1.79 µM | [9] 50 µM
inactive: [1] | [4] | [5] | [6] | HGF (gene 3082) | [8] | [10] | [11] | [12] | [13] | [14]

O=C(NC(=O)c1c(F)cccc1F)Nc1cc(Cl)c(OC(F)(F)C(F)F)c(Cl)c1
inactive: [2] | [3] | [4] | [5] | [6] | HGF (gene 3082) | [7] | [8] | [9] | [10] | [11] | [12] | [15] | [13] | [14]
active: [1] 13.6 µM | [16] 50 µM

O=NN(c1ccccc1)c1ccccc1
inactive: [1] | [2] | [3] | [4] | [5] | [6] | HGF (gene 3082) | [7] | [8] | [9] | [10] | [11] | [12] | [15] | [13] | [14]

Cc1ccccc1[N+](=O)[O-]
inactive: [1] | [2] | [3] | [4] | [5] | [17] | [6] | HGF (gene 3082) | [8] | [9] | [10] | [11] | [12] | [15] | [13] | [14]

COS(=O)(=O)OC
inactive: [1] | [2] | [3] | [4] | [5] | [6] | [18] | HGF (gene 3082) | [7] | [8] | [9] | [10] | [11] | [12] | [15] | [13] | [14]

CN(C)c1nc(=O)n(C2CCCCC2)c(=O)n1C
active: [8] 5.44 µM
inactive: [1] | [2] | [3] | [4] | [5] | [6] | [18] | HGF (gene 3082) | [7] | [9] | [10] | [11] | [12] | [15] | [13] | [14]

c1cc2ccc3cccc4ccc(c1)c2c34
inactive: [1] | [2] | [3] | [4] | [5] | [6] | HGF (gene 3082) | [8] | [9] | [10] | [11] | [12] | [15] | [13] | [14]
